# Data as given in PubChem BioAssay (Tox21).
# Unmarked numbers belong to inactive results. The call rests on the fitted dose curve.
# Biological target: Estrogen receptor (Homo sapiens) (UniProt P03372)
# Assay: qHTS assay to identify small molecule agonists of the estrogen receptor alpha (ER-alpha) signaling pathway in the presence of an antagonist (AID 1259383); further: top concentration of the series differs between compounds; nearly all actives have a fitted effect of over 15% in size
# Details: VM7Luc4E2 cells, ERE-luciferase, +ICI-182,780, 22 h; series mostly up to 92.4 µM; activation: at the top concentration
# Text: National Center for Advancing Translational Sciences [NCATS] NIH Chemical Genomics Center [NCGC] U.S. Environmental Protection Agency [EPA] National Institutes of Environmental Health Sciences [NIEHS] National Toxicology Program [NTP] Assay overview: Estrogen receptor (ER), a member of nuclear hormone receptor plays an important role in development, metabolic homeostasis and reproduction. Two subtypes of ER, ER-alpha and ER-beta, have similar expression patterns with some uniqueness in both types. Endocrine disrupting chemicals (EDCs) and their interactions with steroid hormone receptors like ER causes disruption of normal endocrine function. Therefore, it is important to understand the effect of environmental chemicals in ER signaling pathway. For identifying ER agonists, VM7Luc4E2 cell line has been used in the current assay. VM7Luc4E2 cell line (provided by Denison MS, University of California) endogenously expresses full-length ER-alpha and is stably transfected with a plasmid containing four estrogen responsive elements (ERE) upstream of a luciferase reporter gene. This current screening for measuring luciferase reporter gene activity using VM7Luc4E2 cells against Tox21 10K library collection is a confirmation study on agonist mode screening in presence of ER-antagonist (ICI-182,780) at 10.0nM final concentration.
# Assay Protocol Summary: VM7Luc4E2 cells were cultured in phenol red free assay medium containing 10% charcoal stripped FBS for 5 days prior to the assay. The cells were dispensed at 4,000 cells in 4uL of assay medium per well into white wall/solid-bottom 1536-well plates (Corning Life Sciences, Corning, NY) using a Multidrop Combi (Thermo Fisher Scientific Inc., Waltham, MA) dispenser. After the assay plates were incubated at 37C and 5% CO2 for 24hr, 1uL of 10.0nM (final concentration) ICI-182,780 or assay buffer was added using two separate tips of Flying Reagent Dispenser (FRD, Aurora Discovery, San Diego, CA). Then 23nL of compounds dissolved in DMSO at 15 concentrations and positive controls or DMSO only was transferred to the assay plates by a Pintool station (Wako, San Diego, CA). The assay plates were incubated at 37C and 5% CO2 for 22hr. For luciferase read, 4uL/well ONE-Glo reagent (Promega Corporation, Madison, WI) was added to each well using FRD and after 30min incubation at room temperature, luminescence signal was measured on ViewLux plate reader (PerkinElmer, Shelton, CT).
# On the % scale 0 is the no-effect control and ±100 the full control effect.
# Sequence of Estrogen receptor (Homo sapiens) (P03372 whole entry, looked up): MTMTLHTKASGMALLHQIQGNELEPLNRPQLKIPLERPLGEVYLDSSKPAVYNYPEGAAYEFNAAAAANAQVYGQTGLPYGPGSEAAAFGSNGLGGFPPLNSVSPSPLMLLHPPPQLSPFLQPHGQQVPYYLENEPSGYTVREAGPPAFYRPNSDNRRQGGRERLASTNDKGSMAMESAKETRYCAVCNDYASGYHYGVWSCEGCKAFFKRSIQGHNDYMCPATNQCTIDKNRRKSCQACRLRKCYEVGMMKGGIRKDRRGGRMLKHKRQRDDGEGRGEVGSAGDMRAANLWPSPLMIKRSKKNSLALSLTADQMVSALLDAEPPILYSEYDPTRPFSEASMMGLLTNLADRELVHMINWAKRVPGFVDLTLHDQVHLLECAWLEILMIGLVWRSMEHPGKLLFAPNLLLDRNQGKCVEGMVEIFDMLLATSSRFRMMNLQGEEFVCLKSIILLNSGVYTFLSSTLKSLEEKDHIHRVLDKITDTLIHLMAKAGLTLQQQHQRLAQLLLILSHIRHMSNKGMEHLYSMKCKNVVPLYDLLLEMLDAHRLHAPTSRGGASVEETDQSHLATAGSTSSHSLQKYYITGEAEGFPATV
row,Compound,activation
1,CC1(C)[C@H](C(=O)OCc2cccc(Oc3ccccc3)c2)[C@@H]1C=C(Cl)Cl,0.291%
2,O=C(c1ccccc1)c1ccc(Cl)cc1,1.88%
3,Cc1cc(F)ccc1-c1cc(N2CC[C@@H](O)[C@H]2CO)ncc1N(C)C(=O)C(C)(C)c1cc(C(F)(F)F)cc(C(F)(F)F)c1,-1.49%
4,Cc1cccc2c1ccc1ccccc12,5.04%
5,CCCC(=O)c1cc(O)c(O)cc1O,-2.77%
6,Nc1c(Br)cc([N+](=O)[O-])cc1Br,-1.12%
7,O=C(O)C[C@H](O)C[C@H](O)/C=C/c1c(C2CC2)nc2ccccc2c1-c1ccc(F)cc1,-0.342% [at 19 µM]
8,C=CC(C)(C)O,-0.0842%
9,Cn1c(=O)[nH]c2ncn(C)c2c1=O,0.0821%
10,CCCCCCCCOC(=O)c1cc(O)c(O)c(O)c1,-6.05%
11,Cc1cc(Br)ccc1NC(=O)CCl,-15.8%
12,CC(=O)[C@]1(O)Cc2c(O)c3c(c(O)c2[C@@H](O[C@H]2C[C@H](N)[C@H](O)[C@H](C)O2)C1)C(=O)c1ccccc1C3=O,-4.89% [at 42.5 µM]
13,CCCCCCCCc1ccc(Nc2ccc(CCCCCCCC)cc2)cc1,-1.03% [at 42.5 µM]
14,CCc1c(C)cc(N)c(CC)c1N,-0.935%
15,C=CC(=O)O[C@H]1C[C@@H]2CC[C@@]1(C)C2(C)C,0.102%
16,c1ccc(-c2ccc(C(c3ccccc3)n3ccnc3)cc2)cc1 (stereo not given),4.73% [at 42.5 µM]
17,C=CC(=O)OCCOC1C2CCC1C1CC=CC12 (stereo not given),0.428% [at 19 µM]
18,CN1CCN(c2ccccc2/C=C2\SCCN(c3ccc(Cl)c(Cl)c3)C2=O)CC1,-15%
19,N#CCCOCCC#N,-0.977%
20,Brc1cc(Br)cc(Br)c1,0.0261%

row,Compound,activation
1,CCN(CC)c1ccc2c(c1)Oc1cc(N(CC)CC)ccc1C21OC(=O)c2ccccc21,-3.7% [at 42.5 µM]
2,O=C1OCc2ccccc21,1.19%
3,CCOC(=O)[C@H](O)[C@@H](O)C(=O)OCC,-0.321%
4,CCC(C)(C)c1ccc(CC(C)CN2C[C@@H](C)O[C@@H](C)C2)cc1 (stereo not given in full),-0.0971% [at 42.5 µM]
5,c1ccc(-c2nc3ccccc3[nH]2)cc1,5%
6,O=c1[nH]cccc1O,-0.882%
7,CCOC(=O)OC(=O)OCC,-2%
8,COc1cc(/C=C/C(=O)CC(=O)/C=C/c2ccc(O)c(OC)c2)ccc1O,1.47%
9,CC(c1cc(C(C)(C)C)cc(C(C)(C)C)c1O)c1cc(C(C)(C)C)cc(C(C)(C)C)c1O,-0.54%
10,Cc1cc(C)c(O)c(C(C)(C)C)c1,-2.7%
11,Oc1ccc(Cl)cc1C1CCCC1,1.69%
12,CC(C)(c1ccc(Oc2ccc(N)cc2)cc1)c1ccc(Oc2ccc(N)cc2)cc1,-12.7%
13,[Cl][Eu]([Cl])[Cl],-0.634%
14,Clc1ccc2c(Cl)ccnc2c1,-0.671%
15,CCC(=O)OC/C=C(\C)CCC=C(C)C,1.42%
16,Nc1cccnc1N,0.104%
17,CCSCC,-0.208%
18,O=C(Cl)c1ccc(Cl)cc1Cl,0.0051%
19,CC(C)(C)c1cc(CCC(=O)OCCSCCOC(=O)CCc2cc(C(C)(C)C)c(O)c(C(C)(C)C)c2)cc(C(C)(C)C)c1O,-2.14% [at 42.5 µM]
20,Cc1ccc(S(=O)(=O)C(I)I)cc1,-9.87%
